Results filed as inconclusive are left out. Active and inactive are the calls of the source. Calls follow the shape of the dose curve; as a rule, active = well fitted curve in the direction sought with a large enough effect; inconclusive = small, poorly fitted or top-dose-only effect, or another doubt; inactive = no such curve, though single readings can be large; an effect the other way counts as inactive or inconclusive.
Key:
[1] = Quantitative High-Throughput drug screen in 47 multiple myeloma cell lines against the NCATS MIPE library collection: Karpas620_DSMZ cell viability assay (AID 1918959); also: nearly all actives have a fitted effect of over 30% in size
Outline: (§1)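 We plated 500 myeloma cells per well, pinned in MIPE 4.0 compounds, and incubated for 48 hours at 37C. ATP was then quantified with CellTiter-Glo, with DMSO and media-only wells defining 100% and 0%.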

[2] = Quantitative High-Throughput drug screen in 47 multiple myeloma cell lines against the NCATS MIPE library collection: KMM1_JCRB cell viability assay (AID 1918960); also: nearly all actives have a fitted effect of over 30% in size
Outline: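 Viability screen: myeloma cells (500/well) incubated 48 h at 37 °C, humidified 5% CO2, with pinned library compounds; CellTiter-Glo added, luminescence read; DMSO wells set 100%, medium-only wells 0%.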

[3] = Quantitative High-Throughput drug screen in 47 multiple myeloma cell lines against the NCATS MIPE library collection: Karpas417_ECACC cell viability assay (AID 1918961); conditions: Karpas417 myeloma viability, CellTiter-Glo ATP luminescence, 48 h; viability (% of DMSO): at 45.8 µM (top of the series)
Outline: (§2)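 Viability readout: CellTiter-Glo luminescence following 5 min room-temperature incubation with reagent. Prior exposure: 48 h, 37C, humidified 5% CO2, 500 cells per well.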

[4] = Quantitative High-Throughput drug screen in 47 multiple myeloma cell lines against the NCATS MIPE library collection: KHM11_PLB cell viability assay (AID 1918962); also: nearly all actives have a fitted effect of over 35% in size
Outline: as §1

[5] = Quantitative High-Throughput drug screen in 47 multiple myeloma cell lines against the NCATS MIPE library collection: JIM3_ECACC cell viability assay (AID 1918963; also: nearly all actives have a fitted effect of over 35% in size)
Outline: as §1

[6] = Quantitative High-Throughput drug screen in 47 multiple myeloma cell lines against the NCATS MIPE library collection: JIM1_ECACC cell viability assay (AID 1918964)
Outline: (§3)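 Myeloma cell lines, 500 cells per well, exposed to MIPE 4.0 library compounds for 48 h at 37C, 5% CO2. Viability from ATP by CellTiter-Glo luminescence; normalised to DMSO (100%) and media-only (0%) wells.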

[7] = Quantitative High-Throughput drug screen in 47 multiple myeloma cell lines against the NCATS MIPE library collection: INA6_PLB cell viability assay (AID 1918965; also: nearly all actives have a fitted effect of over 55% in size)
Outline: as §2

[8] = Quantitative High-Throughput drug screen in 47 multiple myeloma cell lines against the NCATS MIPE library collection: JJN3_DSMZ cell viability assay (AID 1918966; also: nearly all actives have a fitted effect of over 50% in size)
Outline: as §3

[9] = Quantitative High-Throughput drug screen in 47 multiple myeloma cell lines against the NCATS MIPE library collection: H1112_PLB cell viability assay (AID 1918967; also: nearly all actives have a fitted effect of over 30% in size)
Outline: as §3

[10] = Quantitative High-Throughput drug screen in 47 multiple myeloma cell lines against the NCATS MIPE library collection: KMS27_JCRB cell viability assay (AID 1918970); conditions: KMS27 myeloma cells, CellTiter-Glo ATP viability, 48 h; viability (% of DMSO): at 45.8 µM (top of the series); also: nearly all actives have a fitted effect of over 30% in size
Outline: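 CellTiter-Glo luminescence after 48 h drug exposure at 37 °C; 500 cells/well, 1536-well format, pin-tool compound addition; DMSO = 100%, media-only = 0% viability.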

[11] = Quantitative High-Throughput drug screen in 47 multiple myeloma cell lines against the NCATS MIPE library collection: KMS12PE_JCRB cell viability assay (AID 1918972); also: nearly all actives have a fitted effect of over 30% in size
Outline: as §2

[12] = Quantitative High-Throughput drug screen in 47 multiple myeloma cell lines against the NCATS MIPE library collection: KMS26_JCRB cell viability assay (AID 1918975); also: nearly all actives have a fitted effect of over 45% in size
Outline: (§4)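 Steps: seed 500 cells per well; pin-transfer MIPE 4.0 library; incubate 48 h at 37C, 5% CO2, humidified; add CellTiter-Glo, 5 min room temperature; read luminescence.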

[13] = Quantitative High-Throughput drug screen in 47 multiple myeloma cell lines against the NCATS MIPE library collection: MMM1_PLB cell viability assay (AID 1918976); also: nearly all actives have a fitted effect of over 35% in size
Outline: (§5)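 Cells were exposed to library compounds for 48 hours, after which ATP was measured by CellTiter-Glo. Signal was taken as median relative luminescence units.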

[14] = Quantitative High-Throughput drug screen in 47 multiple myeloma cell lines against the NCATS MIPE library collection: MOLP8_DSMZ cell viability assay (AID 1918977); also: nearly all actives have a fitted effect of over 45% in size
Outline: as §5

[15] = Quantitative High-Throughput drug screen in 47 multiple myeloma cell lines against the NCATS MIPE library collection: NCIH929_DSMZ cell viability assay (AID 1918978); also: nearly all actives have a fitted effect of over 35% in size
Outline: as §5

[16] = Quantitative High-Throughput drug screen in 47 multiple myeloma cell lines against the NCATS MIPE library collection: OCIMY1_PLB cell viability assay (AID 1918979); also: nearly all actives have a fitted effect of over 35% in size
Outline: as §5

[17] = Quantitative High-Throughput drug screen in 47 multiple myeloma cell lines against the NCATS MIPE library collection: Karpas25_ECACC cell viability assay (AID 1918968; also: nearly all actives have a fitted effect of over 35% in size)
Outline: as §3

[18] = Quantitative High-Throughput drug screen in 47 multiple myeloma cell lines against the NCATS MIPE library collection: KMS12BM_JCRB cell viability assay (AID 1918971); also: nearly all actives have a fitted effect of over 35% in size
Outline: as §4

[19] = Quantitative High-Throughput drug screen in 47 multiple myeloma cell lines against the NCATS MIPE library collection: KMS20_JCRB cell viability assay (AID 1918973); also: nearly all actives have a fitted effect of over 45% in size
Outline: as §3

[20] = Quantitative High-Throughput drug screen in 47 multiple myeloma cell lines against the NCATS MIPE library collection: KMS21BM_JCRB cell viability assay (AID 1918974); conditions: ATP luminescence, 48 h; viability: at 45.8 µM (top of the series)
Outline: as §3

Measured: Potency
Potency is read from the fitted curve at half-maximal effect.

C[C@H](NCc1ccc(OCc2cccc(F)c2)cc1)C(N)=O
active: [1] 3.72 µM | [2] 6.62 µM | [3] 2.64 µM | [4] 1.48 µM | [5] 2.96 µM | [6] 3.72 µM | [7] 1.32 µM | [8] 8.33 µM | [9] 5.9 µM | [10] 1.66 µM | [11] 1.87 µM | [12] 18.7 µM | [13] 11.8 µM | [14] 2.64 µM | [15] 2.64 µM | [16] 10.5 µM

CC(C=CC(=O)NO)=C[C@@H](C)C(=O)c1ccc(N(C)C)cc1
active: [1] 0.418 µM | [2] 0.209 µM | [3] 0.105 µM | [4] 0.372 µM | [5] 0.743 µM | [6] 0.296 µM | [8] 0.187 µM | [9] 0.372 µM | [17] 0.264 µM | [10] 0.264 µM | [18] 0.264 µM | [11] 0.235 µM | [19] 0.148 µM | [20] 0.166 µM | [12] 0.264 µM | [13] 0.187 µM | [14] 0.0935 µM | [15] 0.296 µM

Nc1nc(N)c2nc(-c3cccc(O)c3)c(-c3cccc(O)c3)nc2n1
active: [1] 11.8 µM | [2] 3.72 µM | [3] 1.32 µM | [4] 3.32 µM | [5] 9.35 µM | [6] 1.87 µM | [7] 2.35 µM | [8] 18.7 µM | [9] 7.43 µM | [17] 4.69 µM | [10] 4.18 µM | [11] 13.2 µM | [19] 7.43 µM | [20] 7.43 µM | [14] 26.4 µM | [15] 4.18 µM

COc1cc2c(cc1OC)[C@@H]1C(=O)c3ccc4c(c3O[C@@H]1CO2)C=CC(C)(C)O4
active: [1] 0.0332 µM | [2] 0.526 µM | [3] 0.209 µM | [4] 4.18 µM | [5] 8.33 µM | [6] 1.18 µM | [7] 0.001 µM | [8] 9.35 µM | [9] 0.0296 µM | [19] 6.62 µM | [12] 9.35 µM | [13] 0.0187 µM | [14] 11.8 µM | [15] 0.662 µM

C[C@@]12C(=O)OC(=O)[C@@]1(C)C1CCC2O1
active: [1] 2.96 µM | [2] 0.743 µM | [3] 2.96 µM | [4] 2.35 µM | [5] 1.87 µM | [6] 0.662 µM | [7] 2.64 µM | [8] 0.662 µM | [9] 3.72 µM | [17] 1.18 µM | [10] 2.09 µM | [18] 1.66 µM | [11] 1.87 µM | [19] 2.64 µM | [12] 2.09 µM | [13] 1.87 µM | [14] 3.72 µM | [15] 2.64 µM

Cc1ccc2nc(NCCN)c3ncc(C)n3c2c1
active: [1] 11.8 µM | [2] 7.43 µM | [3] 8.33 µM | [4] 2.64 µM | [5] 8.33 µM | [6] 3.32 µM | [7] 5.9 µM | [8] 1.66 µM | [9] 4.69 µM | [17] 9.35 µM | [10] 6.62 µM | [18] 3.72 µM | [11] 9.35 µM | [19] 6.62 µM | [12] 2.64 µM | [13] 2.64 µM | [14] 4.18 µM | [15] 5.9 µM | [16] 14.8 µM

O=C(C=Cc1ccc(CN(CCO)CCc2c[nH]c3ccccc23)cc1)NO
active: [1] 0.148 µM | [2] 0.105 µM | [3] 0.105 µM | [4] 0.209 µM | [5] 0.332 µM | [6] 0.132 µM | [7] 0.0296 µM | [9] 0.187 µM | [17] 0.059 µM | [10] 0.105 µM | [18] 0.0833 µM | [11] 0.0833 µM | [12] 0.105 µM | [13] 0.0662 µM | [14] 0.0833 µM | [15] 0.105 µM | [16] 0.296 µM

CCN(CC)Cc1ccc2cc(COC(=O)Nc3ccc(C(=O)NO)cc3)ccc2c1
active: [1] 0.833 µM | [2] 0.469 µM | [3] 0.526 µM | [4] 1.32 µM | [5] 1.48 µM | [6] 0.469 µM | [7] 0.0743 µM | [8] 0.833 µM | [9] 1.18 µM | [17] 0.372 µM | [10] 0.235 µM | [18] 0.469 µM | [19] 0.332 µM | [12] 0.743 µM | [14] 0.372 µM | [15] 0.59 µM | [16] 1.32 µM
